According to PubChem BioAssay (NCI):
The panel holds about 79,000 compounds, 15% with a hit somewhere; the sample as a whole holds those more often. Active and inactive are the calls of the source. No stated cut-off is given here; in the data, active means growth inhibition above about 70%; inactive means the rest.

Columns and labels:
[1] = NCI Yeast Anticancer Drug Screen. Data for the rad50 strain (AID 155);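 further: 0% = growth of vehicle-only cultures of the same strain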; conditions: S. cerevisiae rad50 strain growth inhibition; at 50.0 µM; hits give high values
Outline: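 Genetically altered yeast (DNA repair pathway); compound treatment; growth inhibition vs vehicle ctrl.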

[2] = NCI Yeast Anticancer Drug Screen. Data for the mec2-1 strain (AID 157); conditions: S. cerevisiae mec2-1 strain, at 50.0 µM, hits give high values
Outline: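 Using mec2-1 yeast: add compound, measure growth, express inhibition versus vehicle-treated cultures.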

[3] = NCI Yeast Anticancer Drug Screen. Data for the sgs1 mgt1 strain (AID 161);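 further: 0% = growth of cultures given vehicle only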; conditions: S. cerevisiae sgs1 mgt1 strain, at 50.0 µM, hits give high values
Outline: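 Percent growth inhibition was derived by comparing compound-exposed mutant yeast with vehicle-exposed cultures. The strain carries alterations in DNA damage repair.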

[4] = NCI Yeast Anticancer Drug Screen. Data for the cln2 rad14 strain (AID 165);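 further: 0% = growth equal to vehicle treated cultures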; conditions: S. cerevisiae cln2 rad14 strain, at 50.0 µM, hits give high values
Outline: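 Yeast strain cln2 rad14, bearing defects in cell cycle control and DNA repair, serves as the test system; values reflect growth inhibition compared with vehicle.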

[5] = NCI Yeast Anticancer Drug Screen. Data for the bub3 strain (AID 167); conditions: S. cerevisiae bub3 mutant strain, at 50.0 µM, hits give high values
Outline: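 Yeast carrying a defined mutation is treated with each compound, and growth is compared with that of vehicle-exposed cells to give inhibition.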

[6] = NCI Yeast Anticancer Drug Screen. Data for the mlh1 rad18 strain (AID 175); conditions: S. cerevisiae mlh1 rad18 strain growth inhibition; at 50.0 µM; hits give high values
Outline: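 Steps: expose repair-defective yeast to compound; measure growth; express inhibition against vehicle-treated controls.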

Measured: growth inhibition

Cc1cc(=O)cc(-c2ccccc2)[nH]1
inactive: [1] -32.5% | [2] -11.3% | [3] -12.5% | [4] -37.3% | [5] -2.5% | [6] 6.55%

CCOC(=O)Nc1cc(Cl)c2nnn(C(=O)OCC)c2n1
active: [1] 95.8% | [2] 98.2% | [3] 97.9% | [4] 90.7% | [5] 96.7% | [6] 97.6%

Cc1nn(C(=O)CC(=O)Nc2ccc(Cl)cc2)c(C)c1N=Nc1ccccc1F
inactive: [1] -40% | [2] -25.5% | [3] -60.6% | [4] -12.4% | [5] -28.4% | [6] -43%

O=C1Nc2cc(F)ccc2C1=O
inactive: [1] 15.5% | [2] 15.1% | [3] 7.95% | [4] 10.7% | [5] 19.6% | [6] 19.4%

c1ccc2nn(C3CCCCO3)nc2c1 (configuration not stated)
inactive: [1] -8.05% | [2] -9.85% | [3] -25.9% | [4] -18.1% | [5] 5.65% | [6] -54.6%

O=C1Nc2noc(=O)nc2NO1
inactive: [1] 13.1% | [2] 4.8% | [3] -0.35% | [4] -2.5% | [5] -22.4% | [6] -18.5%

C[Si](C)(C)CCCO
inactive: [1] 0.25% | [2] 17.8% | [3] 3.3% | [4] 6.9% | [5] 9.25% | [6] 10%

Cc1cc(S(=O)(=O)O)cc(Cl)c1N
inactive: [1] -11.3% | [2] -27.9% | [3] -0.85% | [4] -0.5% | [5] -23.8% | [6] -9.4%

CCOC(=O)c1ccc(NC(=S)N(CCC#N)C2CCCCC2)cc1
inactive: [1] 33.4% | [2] 7.2% | [3] 62.5% | [4] 27.1% | [5] 48.4% | [6] 30.9%

CCN(CC)CCOC(=O)c1ccc(N=NC2Sc3nc4ccccc4n3C2=O)cc1 (configuration not stated)
inactive: [1] 27.9% | [2] 20.2% | [3] 15.9% | [4] 14.4% | [5] 6.8% | [6] 27.8%

CC(c1ccccc1)C1OCCO1 (configuration not stated)
inactive: [1] -7.45% | [2] -27.4% | [3] -15.8% | [4] -30.8% | [5] -28.2% | [6] 28.7%

C/C(N)=N/OCc1ccccc1
inactive: [1] 8.9% | [2] 6.95% | [3] 10.7% | [4] 4.7% | [5] 10.2% | [6] 7.7%

COc1cc2nccnc2cc1OC
inactive: [1] 10.1% | [2] 7.05% | [3] 3.35% | [4] -7.45% | [5] 6.55% | [6] 21.2%

CN(C)c1ccc([N+](=O)[O-])c2c1CCC2
inactive: [1] 9.7% | [2] -4.55% | [3] 7.25% | [4] 5.6% | [5] 6.85% | [6] 6.55%

CCC(O)C(C)C(O)CC (configuration not stated)
inactive: [1] 7.9% | [2] 14.7% | [3] 2.6% | [4] 13.3% | [5] 13.2% | [6] 17.5%

CCC(CC)OCc1ccccc1
inactive: [1] 12.1% | [2] 9.4% | [3] 6.6% | [4] 5.5% | [5] 0.55% | [6] 1.1%

O=C1CC=C2C3CC4N(CCC45c4ccccc4N1C25)C/C3=C\CBr (configuration not stated)
inactive: [1] -8.45% | [2] -21.8% | [3] -7.95% | [4] 8.15% | [5] 7.2% | [6] -5.95%

COc1ccccc1NC(=O)C(C#N)=C(SC)SC
inactive: [1] 2.05% | [2] -14.2% | [3] 0.1% | [4] 18.6% | [5] -22.4% | [6] -13.7%

CCOC(=O)C(C(O)c1ccc([N+](=O)[O-])cc1)P(=O)(OCC)OCC (configuration not stated)
inactive: [1] 24.3% | [2] -16.4% | [3] -4.7% | [4] 5.25% | [5] -10.9% | [6] -20.2%

CNC(=S)N(C1CCCCC1)C1CCCCC1
inactive: [1] 26% | [2] -13.4% | [3] -2.2% | [4] -15% | [5] -10.1% | [6] 37%

O=C(/C=C/c1ccccc1)NCC(O)CO (configuration not stated)
inactive: [1] 7.1% | [2] -2.95% | [3] -3.65% | [4] -0.3% | [5] 0.5% | [6] 11.7%

CCCCCCCC(CCCCCCC)C(=O)OCCO
inactive: [1] -7.4% | [2] -7.9% | [3] 3.7% | [4] -21.8% | [5] -4.95% | [6] -5.6%

C/C(O)=C(\N=Nc1ccccc1)C(N)=O
inactive: [1] -9.45% | [2] 7.95% | [3] 5.9% | [4] -28.9% | [5] -0.8% | [6] -3.45%

O=C(COC(=O)C(CC(=O)c1ccccc1)Cc1ccccc1)c1ccc(-c2ccccc2)cc1 (configuration not stated)
inactive: [1] 25.7% | [2] 25.3% | [3] 6% | [4] 30.8% | [5] 35.4% | [6] 13.3%

CN=C(N)N/N=C(\c1ccccc1)c1ccc(Cl)cc1
inactive: [1] 43.4% | [2] 11.6% | [3] 43.1% | [4] 3.55% | [5] 34.6%
active: [6] 72.9%

CN1c2ccccc2Oc2ccc3ccccc3c21
inactive: [1] 13.8% | [2] -24.6% | [3] 0.95% | [4] -4.3% | [5] -8.2% | [6] 12.8%

CC(C)(C)OC(=O)CC1(C)NC(C(=O)O)C(C)(C)S1 (configuration not stated)
inactive: [1] 13.3% | [2] -0.65% | [3] -10.9% | [4] -9.75% | [5] 14.8% | [6] 10.8%

COc1cc(-c2c(C#N)c(OC)[nH]c(=O)c2C#N)cc(OC)c1OC
inactive: [1] 3.85% | [2] 13.3% | [3] 7.55% | [4] 13.4% | [5] 1.85% | [6] -0.45%

C(=C\c1ccco1)/c1ccco1
inactive: [1] 25.1% | [2] 11.2% | [3] 12.3% | [4] 9.85% | [5] -20.9% | [6] -25.9%

CC(=O)OCC1COC(C)(c2ccccc2)O1 (configuration not stated)
inactive: [1] 4.65% | [2] 0.3% | [3] -6.65% | [4] 3.7% | [5] 4.15% | [6] -9.55%

CC(=O)OC(C)C1(C)CCC2CCCC(C)(C)C2C1 (configuration not stated)
inactive: [1] -6.4% | [2] -5.15% | [3] -11.9% | [4] 0.7% | [5] 9.45% | [6] -13.7%

Brc1ccccc2cc(-c3ccccc3)nc1-2
inactive: [1] 54.9% | [2] 30.5% | [3] 34.5% | [4] 19.9% | [5] 37.2% | [6] -7%

Cc1ccc(N=Cc2cccs2)c(Br)c1
inactive: [1] -5.7% | [2] -20.1% | [3] -0.2% | [4] 6.4% | [5] -0.95% | [6] 5.95%

CCOC(=O)C(NC(=O)c1ccccc1)(C(=O)OCC)c1ccccn1
inactive: [1] 8.55% | [2] -13.5% | [3] 9.65% | [4] 18.8% | [5] 9.6% | [6] 22.6%

O=C1C2C3CC(C4C5C=CC(C5)C34)C2C2C3CC(C12)C1C2C=CC(C2)C31 (configuration not stated)
inactive: [1] -19.1% | [2] -15.9% | [3] -24% | [4] 17.8% | [5] -9.15% | [6] -24.4%

CSCCC(Nc1ncnc2nc[nH]c12)C(=O)O (configuration not stated)
inactive: [1] -9.7% | [2] 3.05% | [3] 3.6% | [4] -12.7% | [5] 0.9% | [6] -9.5%

Fc1ccc(Cl)c(-c2nc3ccccc3[nH]2)c1
inactive: [1] 14.2% | [2] 15.4% | [3] 2.85% | [4] 2.35% | [5] -1.5% | [6] 47.3%

O=C(N/N=C/c1ccc(Cl)cc1)c1ccccc1NC(=O)C1CC1
inactive: [1] -3.85% | [2] -14.2% | [3] 28% | [4] -23.6% | [5] 11.8% | [6] 33.2%

CCCCCC(=O)C(C)C1(C(=O)OC)NC(=S)NC(=O)C1C#N (configuration not stated)
inactive: [1] 16.8% | [2] 14.8% | [3] 13.1% | [4] 12.4% | [5] -1.9% | [6] 17.4%

COc1ccc(SC(N(C)C)=[N+](C)C)cc1
inactive: [1] -17.1% | [2] 1.1% | [3] 7.1% | [4] 11.4% | [5] 2.8% | [6] 3.8%

CC(=O)SC12CCCN1C(=O)C1(SC(C)=O)CCCN1C2=O (configuration not stated)
inactive: [1] 40.5% | [2] 26.4% | [3] 45.2% | [4] -28.9% | [5] 3.3% | [6] 37%

Cc1c(Br)c(Br)nn1C(C)C(=O)N(C)C (configuration not stated)
inactive: [1] 1.75% | [2] 1.6% | [3] -4.55% | [4] -40.8% | [5] -31.8% | [6] 4.45%
